Of roughly 8,800 targets only a part is listed; those with a hit were picked by preference. About 0.5% of all pairs of compound and target were hits. Unmarked numbers belong to inactive results.

What all share (experiment): log2 fold change, soluble protein after heating vs DMSO (PISA); higher = thermal stabilisation; K562 lysate, 10 uM; active = over 0.2 and 3.5 SD of the protein, either way, in both replicates (recomputed)
Compound in experiment [1]: CCn1c(C(=O)N(C2CC2)C2CC2)cc2c3c(ncn3C)c(Nc3cc(C)n(C)n3)nc21
In outline:
(§1)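 A 30 min treatment with 10 μM compound was applied to crude K562 extract at 1 mg/mL protein in PBS pH 7.4 with 1 mM MgCl2. Heating for 3 min spanned 48°C-58°C, after which aliquots were pooled, adjusted to 0.5% NP-40 at 4°C and spun at 21,000xg for 90 min. TMTpro 16plex LC-MS/MS of the supernatant, with channel sums equalised, gave values recorded as log-two fold change in thermal stability against solvent controls, from duplicates.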

Compound in experiment [2]: CN1CCc2c(c3ccccc3n2Cc2ccc(C(=O)NO)cc2)C1 [Tubastatin A]
In outline:
as §1

Compound in experiment [3]: COc1cc(Nc2ncc3c(n2)-c2ccc(Cl)cc2C(c2c(F)cccc2OC)=NC3)ccc1C(=O)O [alisertib]
In outline: as §1

Compound in experiment [4]: COc1cc2ncnc(Nc3ccc(F)c(Cl)c3)c2cc1OCCCN1CCOCC1 [gefitinib]
In short, it runs like this:
as §1

Compound in experiment [5]: CC[C@@H]1C(=O)N(C)c2cnc(Nc3ccc(C(=O)NC4CCN(C)CC4)cc3OC)nc2N1C1CCCC1
In short, it runs like this: as §1

Compound in experiment [6]: COC(=O)N[C@@H](C)CNc1nccc(-c2cn(C(C)C)nc2-c2cc(Cl)cc(NS(C)(=O)=O)c2F)n1 [encorafenib]
In short, it runs like this:
as §1

Compound in experiment [7]: COC(=O)[C@H](CCSC)NC(=O)C1=C(C=C(C=C1)NC[C@H](CS)N)C2=CC=CC=C2
In short, it runs like this:
as §1

Compound in experiment [8]: CCCS(=O)(=O)Nc1ccc(F)c(C(=O)c2c[nH]c3ncc(-c4ccc(Cl)cc4)cc23)c1F [vemurafenib]
In short, it runs like this:
as §1

Compound in experiment [9]: CCN(CCCOc1ccc2c(Nc3cc(CC(=O)Nc4cccc(F)c4)[nH]n3)ncnc2c1)CCOP(=O)(O)O [barasertib]
In outline: as §1

Compound in experiment [10]: CN1CCN(CCOc2cc(OC3CCOCC3)c3c(Nc4c(Cl)ccc5c4OCO5)ncnc3c2)CC1 [saracatinib]
In short, it runs like this:
as §1

Compound in experiment [11]: CNC(=O)C1=CC=CC=C1NC2=NC(=NC=C2Cl)NC3=C(C=C(C=C3)N4CCOCC4)OC
In short, it runs like this:
as §1

Compound in experiment [12]: CNC(=O)c1ccc(Nc2ncc(C(F)(F)F)c(NCc3nccnc3N(C)S(C)(=O)=O)n2)cc1 [defactinib]
In short, it runs like this: as §1

Compound in experiment [13]: CNc1nc(-c2ccc3c(N)n[nH]c3c2)cc(N2C[C@@H](C(=O)NC3CCCCC3)CC[C@H]2C)n1
In outline:
as §1

Compound in experiment [14]: CCCS(=O)(=O)Nc1ccc(F)c(C(=O)c2c[nH]c3ncc(Cl)cc23)c1F
In outline:
as §1

Compound in experiment [15]: CC[C@@H]1C(=O)N(C)c2cnc(Nc3ccc(C(=O)N[C@H]4CC[C@H](N5CCN(CC6CC6)CC5)CC4)cc3OC)nc2N1C(C)C [volasertib]
In outline: as §1

Compound in experiment [16]: CCn1cc(-c2ccnc3[nH]c(-c4cccc(CN(C)C)c4)cc23)c(-c2ccc(NC(=O)N(C)C)cc2)n1
In short, it runs like this: as §1

Compound in experiment [17]: CN1CCC(CNc2ccc3ncc(-c4cccc(OC(F)(F)F)c4)n3n2)CC1
In short, it runs like this:
as §1

Compound in experiment [18]: CN1CCN(c2nc(C3=C(c4c[nH]c5ccccc45)C(=O)NC3=O)c3ccccc3n2)CC1 [sotrastaurin]
In short, it runs like this: as §1

Compound in experiment [19]: CN1CC[C@H](c2c(O)cc(O)c3c(=O)cc(-c4ccccc4Cl)oc23)[C@H](O)C1 [alvocidib]
In short, it runs like this: as §1

Compound in experiment [20]: COc1cc2nc(-c3cc(F)ccc3O)nc(N[C@@H]3CNC[C@H]3C(C)(C)O)c2cc1OC
In short, it runs like this: as §1

Sequence of UniProt P54277 (P54277 whole entry, looked up): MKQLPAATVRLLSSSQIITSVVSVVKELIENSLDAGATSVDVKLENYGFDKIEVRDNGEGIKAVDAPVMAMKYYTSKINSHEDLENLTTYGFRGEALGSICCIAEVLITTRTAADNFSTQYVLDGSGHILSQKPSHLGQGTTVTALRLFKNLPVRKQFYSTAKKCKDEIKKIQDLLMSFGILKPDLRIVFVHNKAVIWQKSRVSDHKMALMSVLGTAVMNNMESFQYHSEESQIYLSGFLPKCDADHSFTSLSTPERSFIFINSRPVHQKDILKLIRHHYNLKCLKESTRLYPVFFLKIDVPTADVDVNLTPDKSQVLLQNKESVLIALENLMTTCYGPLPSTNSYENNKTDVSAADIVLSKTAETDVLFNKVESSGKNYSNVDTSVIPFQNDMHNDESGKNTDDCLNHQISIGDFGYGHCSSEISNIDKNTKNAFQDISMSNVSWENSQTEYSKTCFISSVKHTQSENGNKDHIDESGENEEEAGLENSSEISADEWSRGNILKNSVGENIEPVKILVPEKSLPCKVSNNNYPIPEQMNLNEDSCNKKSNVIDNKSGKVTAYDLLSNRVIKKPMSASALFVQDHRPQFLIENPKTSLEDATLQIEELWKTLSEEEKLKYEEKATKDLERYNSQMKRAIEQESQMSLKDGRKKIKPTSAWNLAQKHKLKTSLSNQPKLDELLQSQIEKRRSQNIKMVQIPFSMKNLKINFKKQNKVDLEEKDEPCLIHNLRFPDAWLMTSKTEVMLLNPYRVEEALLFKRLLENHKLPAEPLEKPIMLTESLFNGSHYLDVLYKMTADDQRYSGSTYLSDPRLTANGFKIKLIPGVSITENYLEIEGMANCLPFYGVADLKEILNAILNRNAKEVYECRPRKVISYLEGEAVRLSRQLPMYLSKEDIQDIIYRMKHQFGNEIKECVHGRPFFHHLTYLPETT
Sequence of UniProt Q9BY49 (Q9BY49 whole entry, looked up): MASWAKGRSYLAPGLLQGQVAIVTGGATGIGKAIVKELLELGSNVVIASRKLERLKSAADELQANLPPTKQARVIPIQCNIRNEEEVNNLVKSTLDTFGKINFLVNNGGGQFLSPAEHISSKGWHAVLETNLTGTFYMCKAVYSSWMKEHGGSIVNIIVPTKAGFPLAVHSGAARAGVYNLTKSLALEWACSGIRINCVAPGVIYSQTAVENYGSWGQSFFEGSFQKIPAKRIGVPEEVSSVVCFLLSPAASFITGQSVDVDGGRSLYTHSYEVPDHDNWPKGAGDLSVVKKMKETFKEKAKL
Sequence of UniProt P78364 (P78364 whole entry, looked up): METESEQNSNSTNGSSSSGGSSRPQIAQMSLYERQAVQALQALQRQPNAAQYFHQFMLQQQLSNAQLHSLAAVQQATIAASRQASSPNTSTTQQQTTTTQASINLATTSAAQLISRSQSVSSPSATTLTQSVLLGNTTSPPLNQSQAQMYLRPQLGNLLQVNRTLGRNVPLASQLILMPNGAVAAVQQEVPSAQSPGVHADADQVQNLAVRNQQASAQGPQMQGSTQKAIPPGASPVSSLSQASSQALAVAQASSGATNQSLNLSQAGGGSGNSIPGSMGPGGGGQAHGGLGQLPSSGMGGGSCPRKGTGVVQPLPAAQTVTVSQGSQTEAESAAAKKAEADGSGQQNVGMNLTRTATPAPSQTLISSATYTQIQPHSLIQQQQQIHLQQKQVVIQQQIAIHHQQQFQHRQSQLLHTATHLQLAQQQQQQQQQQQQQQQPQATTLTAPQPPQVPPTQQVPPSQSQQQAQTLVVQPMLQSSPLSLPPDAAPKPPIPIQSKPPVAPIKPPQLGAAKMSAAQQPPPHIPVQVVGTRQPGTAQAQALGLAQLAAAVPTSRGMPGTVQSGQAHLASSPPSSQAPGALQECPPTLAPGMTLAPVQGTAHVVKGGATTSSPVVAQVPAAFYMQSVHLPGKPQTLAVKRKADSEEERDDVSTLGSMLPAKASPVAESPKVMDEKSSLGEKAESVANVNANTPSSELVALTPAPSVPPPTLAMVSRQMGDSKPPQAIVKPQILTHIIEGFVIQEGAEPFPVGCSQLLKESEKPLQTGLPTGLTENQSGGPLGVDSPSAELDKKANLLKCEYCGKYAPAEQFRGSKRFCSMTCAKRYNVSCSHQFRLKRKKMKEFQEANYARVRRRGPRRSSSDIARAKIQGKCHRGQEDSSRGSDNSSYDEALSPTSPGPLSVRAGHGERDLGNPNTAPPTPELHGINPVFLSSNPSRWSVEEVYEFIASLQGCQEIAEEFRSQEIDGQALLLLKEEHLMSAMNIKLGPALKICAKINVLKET
Sequence of UniProt P45877 (P45877 whole entry, looked up): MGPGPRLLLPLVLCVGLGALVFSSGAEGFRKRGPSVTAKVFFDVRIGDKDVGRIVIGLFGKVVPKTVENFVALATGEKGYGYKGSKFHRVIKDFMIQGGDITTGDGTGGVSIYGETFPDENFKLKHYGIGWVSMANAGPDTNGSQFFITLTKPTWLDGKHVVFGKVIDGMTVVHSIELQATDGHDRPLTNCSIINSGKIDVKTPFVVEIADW
Sequence of UniProt Q16378 (Q16378 whole entry, looked up): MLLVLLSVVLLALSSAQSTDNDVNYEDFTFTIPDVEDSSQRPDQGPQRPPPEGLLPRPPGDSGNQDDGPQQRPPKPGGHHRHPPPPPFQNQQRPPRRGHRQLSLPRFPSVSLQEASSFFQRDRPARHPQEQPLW
Sequence of UniProt Q13362 (Q13362 whole entry, looked up): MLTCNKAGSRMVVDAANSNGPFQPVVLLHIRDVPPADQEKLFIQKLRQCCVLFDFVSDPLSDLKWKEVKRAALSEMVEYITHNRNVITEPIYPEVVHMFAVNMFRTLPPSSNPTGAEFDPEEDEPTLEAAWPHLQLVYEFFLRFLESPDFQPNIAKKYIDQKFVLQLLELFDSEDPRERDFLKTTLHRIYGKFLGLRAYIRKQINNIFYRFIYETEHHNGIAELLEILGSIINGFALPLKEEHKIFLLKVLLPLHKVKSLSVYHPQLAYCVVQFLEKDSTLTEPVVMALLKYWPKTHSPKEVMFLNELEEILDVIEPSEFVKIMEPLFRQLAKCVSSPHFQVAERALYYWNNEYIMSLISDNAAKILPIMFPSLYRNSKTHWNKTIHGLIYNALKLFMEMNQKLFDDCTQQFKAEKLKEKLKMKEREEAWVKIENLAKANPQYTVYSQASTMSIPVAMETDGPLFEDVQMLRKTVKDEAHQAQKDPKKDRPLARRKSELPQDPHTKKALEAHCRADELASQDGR
Sequence of UniProt O14668 (O14668 whole entry, looked up): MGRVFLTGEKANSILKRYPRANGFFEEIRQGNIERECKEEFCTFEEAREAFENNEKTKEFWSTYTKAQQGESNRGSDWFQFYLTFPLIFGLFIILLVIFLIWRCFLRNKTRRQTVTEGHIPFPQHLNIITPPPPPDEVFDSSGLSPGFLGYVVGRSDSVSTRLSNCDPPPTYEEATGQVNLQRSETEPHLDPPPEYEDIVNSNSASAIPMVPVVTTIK
Sequence of UniProt P06454 (P06454 whole entry, looked up): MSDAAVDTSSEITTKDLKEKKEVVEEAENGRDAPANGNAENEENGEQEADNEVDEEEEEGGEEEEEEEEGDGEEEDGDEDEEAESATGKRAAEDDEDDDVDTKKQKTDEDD

For the target PRRG1 (UniProt O14668), the values for the log2 fold change in experiment [1] and in experiment [2] were 0.052 and -0.032, respectively.
Consider PPT2, A0A140T9Y1, for which the log2 fold change in experiment [3] is -0.144; in experiment [4] it was 0.006.
As for PECR (UniProt Q9BY49), the values for the log2 fold change in experiment [5], in [6] and in experiment [7] were 0.023, 0.101 and -0.184, respectively.
Take PCBP2 (UniProt F8W0G4): the log2 fold change in [8] is 0.121; in experiment [9], 0.035; in experiment [5], -0.253; in [1], -0.066; in experiment [10], 0.005; in experiment [2], -0.009. The log2 fold change was 0.01 in [11]; 0.044 in experiment [12]; 0.033 in experiment [13]; 0.125 in experiment [6]; -0.006 in experiment [7]; 0.192 in [3]. The log2 fold change in experiment [4] is 0.028.
With PCBP2 (UniProt F8VRH0), the log2 fold change in [14] was -0.035; in experiment [15], -0.058; in [1] it was -0.138; in [16], -0.033; in experiment [17], -0.047; in [18], -0.066. Also, the log2 fold change in experiment [19] was -0.1; in experiment [2], 0.067; in experiment [11], -0.123; in experiment [3], 0.231; in experiment [20], 0.096; in experiment [4], 0.045.
As to PREP (UniProt H0Y5Y0), the log2 fold change was 0.019 in experiment [14]; 0.079 in [15]; 0.678 in [16]; -0.144 in experiment [17]; 0.082 in [19]; 0.03 in [20].
As for PHC1 (UniProt P78364), the log2 fold change in [8] was 0.042; in experiment [9], 0.034; in experiment [5], 0.097; in [10], 0.066; in [18], -0.354; in experiment [12], 0.005. The log2 fold change in [13] is 0.184; in experiment [6], 0.059; in experiment [7] it was -0.062; in [3] it was -0.017; in [4], -0.101.
Turning to PPP2R5C isoform 2 (UniProt Q13362), the log2 fold change in [8] was 0.014; in experiment [9] it was -0.267; in [1], -0.081; in experiment [16], -0.023; in experiment [17], -0.033; in [10] it was 0.014. Further, the log2 fold change in experiment [18] is 0.134; in experiment [19] it was -0.004; in experiment [2], 0.044; in experiment [11], -0.028; in [12], -0.024; in experiment [13] it was 0.001. Moreover, the log2 fold change is 0.058 in experiment [3] and -0.062 in experiment [4].
Consider PDIA4, A0A499FI48, for which the log2 fold change in [16] is 1.69 (active); in [17] it was -0.33; in experiment [10], 0.03; in experiment [18], -0.048; in experiment [19] it was 0.336; in experiment [13] it was -0.003.
Regarding PTMA isoform 2 (UniProt P06454), in [9], the log2 fold change is -0.09.
Consider PMS1 (UniProt P54277), for which the log2 fold change is 0.037 in experiment [8]; 0.193 in [9]; 0.019 in experiment [5]; -0.028 in experiment [1]; -0.01 in experiment [16]; -0.051 in experiment [17]. The log2 fold change in [10] is 0.016; in [18], -0.002; in [19] it was -0.038; in experiment [2], -0.046; in [11] it was -0.008; in experiment [12], 0. Also, the log2 fold change is -0.039 in experiment [13]; 0.046 in experiment [6]; 0.022 in experiment [7]; -0.01 in [3]; 0.049 in experiment [4].
As to PRR4 (UniProt Q16378), the log2 fold change is 0.367 in experiment [8]; 0.038 in experiment [14]; -0.21 in experiment [5]; -0.046 in experiment [15]; -0.005 in experiment [1]; 0.358 in experiment [16]. Besides, the log2 fold change is -1.21 (active) in experiment [17]; -0.033 in experiment [19]; 0.181 in [2]; 0.215 in experiment [11]; 0.08 in [12]; -0.396 in experiment [6]. Further, the log2 fold change in experiment [7] is 0.126; in experiment [3], 0.075; in experiment [20], -0.011; in [4], 0.026.
Consider PRG4 (UniProt Q92954), for which the log2 fold change in experiment [14] was -0.038; in experiment [9], 0.332; in [15], 0.054; in [1], -0.03; in [16] it was -0.179; in [17] it was 0.229. Also, the log2 fold change in [10] is 0.009; in experiment [18], -0.02; in [19], -0.826 (active); in [2], 0.103; in [13], 0.204; in experiment [3], -0.045. Further, the log2 fold change in experiment [20] was 0.093; in experiment [4], -0.076.
Take PPP2CA (UniProt E7ESG8): the log2 fold change was 0.139 in experiment [3] and -0.034 in [4].
PPIC (UniProt P45877): the log2 fold change is -0.009 in experiment [8]; 0.203 in experiment [9]; 0.078 in [1]; -0.112 in experiment [16]; 0.124 in [17]; -0.004 in [10]. Also, the log2 fold change in [18] is -0.453 (active); in [19], -0.031; in experiment [2], 0.089; in experiment [11], 0.024; in [12], 0.077; in [13], -0.052. Besides, the log2 fold change was 0.004 in experiment [3] and 0.103 in experiment [4].
